# DAX1 inh-1: DAX1 (NR0B1) inhibition, primary screen; 370,000 compounds, 1.1% hits; inhibition, % at 6.8 µM; HEK293T StAR-luciferase reporter, SF-1/DAX-1 repression relief;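 active means inhibition above the mean over all tested compounds plus 3 SD, cut at about 3.6% in these data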;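 further: higher inhibition means more luminescence from relief of DAX-1 repression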
# hcDAF12 agonist: H. contortus DAF-12 activation, primary screen. HEK293 hcDAF-12 lit1-tk-luc reporter, luminescence; 0% DMSO, 100% Δ7-dafachronic acid. activation, % at 6.8 µM. 370,000 compounds, 1.4% hits. AID 652067;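 active means activation above the mean of all tested compounds plus 3 SD, cut at about 5.5% in these data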
# hgDAF-12 ag: agonists of H. glycines DAF-12 nuclear receptor; AID 687014; 370,000 compounds, 1.8% hits; activation, % at 6.8 µM; HEK293 GAL4-hgDAF12 UAS-luciferase reporter, agonist luminescence; normalized to butyrate control;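 active means activation above a cutoff set at the mean of all screened compounds plus 3 SD, cut at about 10% in these data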
# ssDAF-12 act: activates DAF-12 receptor from parasite S. stercoralis; HEK293 ssDAF-12/GRIP1 lit1-tk-luc reporter, luminescence; % of 3 µM dafachronic acid response; activation, % at 6.8 µM; 370,000 compounds, 1% hits; AID 652126;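 active means activation above the mean over all tested compounds plus 3 SD, cut at about 0.9% in these data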
# DAX1 inh-2: NR0B1 (DAX1) inhibition | HEK293 Gal4-DAX1 luciferase reporter, luminescence | inhibition, % at 6.75 µM | 340,000 compounds, 0.99% hits | P51843 | AID 504766;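 active means inhibition above the mean over all tested compounds plus 3 SD, cut at about 4.2% in these data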;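 further: inhibition shows as a rise in luminescence from relieved DAX1 repression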
# DAX1 inh confirm: confirmation of human DAX1 (NR0B1) inhibitors; shares compounds with DAX1 inh-1; HEK293T StAR-promoter luciferase reporter, SF-1/DAX-1 repression; inhibition, % at 6.8 µM; 2,400 compounds, 87% hits; AID 652134;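 active means inhibition above the average of every tested compound plus 3 SD, cut at about 3.8% in these data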;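 further: active compounds raise luminescence by relieving repression of the StAR reporter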
# Target sequence (P51843 whole entry, looked up): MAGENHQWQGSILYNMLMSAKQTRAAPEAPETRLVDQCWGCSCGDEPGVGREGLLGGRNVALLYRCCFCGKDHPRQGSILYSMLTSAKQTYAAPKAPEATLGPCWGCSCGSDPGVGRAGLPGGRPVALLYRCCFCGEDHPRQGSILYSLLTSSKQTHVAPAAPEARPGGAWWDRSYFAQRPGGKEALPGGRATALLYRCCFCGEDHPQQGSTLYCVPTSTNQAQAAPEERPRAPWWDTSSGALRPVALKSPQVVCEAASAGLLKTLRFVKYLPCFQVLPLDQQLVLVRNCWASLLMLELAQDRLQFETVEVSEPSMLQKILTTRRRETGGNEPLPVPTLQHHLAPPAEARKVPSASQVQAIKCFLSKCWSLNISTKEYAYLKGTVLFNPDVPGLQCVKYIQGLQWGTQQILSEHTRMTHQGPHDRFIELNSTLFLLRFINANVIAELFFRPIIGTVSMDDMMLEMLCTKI
# SF1 AF2mut Luc: counter-screen for DAX1 inhibitors: nonselective inhibitors with SF-1 AF2 mutant. AID 652136. inhibition, % at 6.8 µM. 2,400 compounds, 78% hits. shares compounds with DAX1 inh-1. HEK293 StAR-luciferase, luminescence;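 active means inhibition above the mean of all tested compounds plus 3 SD, cut at about 3% in these data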
# Hits are given with their value; i = inactive; nt = not tested or not shown. An excerpt weighted towards active compounds, which were near 4.1% of everything screened.
SMILES,DAX1 inh-1,hcDAF12 agonist,hgDAF-12 ag,ssDAF-12 act,DAX1 inh-2,DAX1 inh confirm,SF1 AF2mut Luc
COCCn1c(C)cc(C(=O)COC(=O)c2ccc(-n3nc(C)cc3C)cc2)c1C,i,i,i,i,i,nt,nt
COC(=O)[C@]12C[C@H](CC(=O)N3CCN(C(=O)C4CC4)CC3)C(=O)N(Cc3ccc(Cl)cc3Cl)C1=C[C@H](C1CCCC1)O[C@@H]2C,i,i,i,i,nt,nt,nt
CC(Cc1c[nH]c2ccccc12)C(=O)O (stereo unspecified),i,i,i,i,i,nt,nt
S=c1[nH]nc(-c2ccc3ccccc3n2)n1-c1ccccc1Cl,i,i,i,i,i,nt,nt
C[C@@H](O[Si](c1ccccc1)(c1ccccc1)C(C)(C)C)[C@@H]1NC(=O)[C@@H]2C[C@]3(Br)c4ccccc4N(S(=O)(=O)c4ccccc4)[C@@H]3N2C1=O,nt,i,i,i,nt,nt,nt
O=C(Nc1ccc(N2CCOCC2)c(F)c1)c1cccs1,10,i,i,i,i,11,7.4
O=C(CSc1ccccn1)Nc1ccc2c(c1)CCC2,5.0,i,i,i,i,7.2,5.5
Cc1cccc(N=C2NC(=O)/C(=C\c3cccs3)S2)c1,i,i,i,i,i,nt,nt
O=C(O)c1cccc(N2C(=O)c3ccc4c5c(ccc(c35)C2=O)C(=O)N(c2cccc(C(=O)O)c2)C4=O)c1,i,i,i,i,i,nt,nt
C/C(=N\NC(=O)c1ccco1)c1cc2ccccc2o1,i,i,i,i,i,nt,nt
COCCNc1c(-c2cc3ccc(C)c(C)c3[nH]c2=O)nc2ccccn12,4.9,i,i,i,i,6.1,3.3
CCCCn1c(N)c(N(C)C(=O)c2ccc(Br)o2)c(=O)[nH]c1=O,4.6,i,i,i,i,i,i
CCCCCCC12C(=Cc3cc4c(cc31)OCCO4)c1cc(OC)c(OC)cc1C(CC(=O)NCc1ccccc1)N2C(=O)OC (stereo unspecified),i,i,i,i,nt,nt,nt
CCCCN(CC)CCCNC(=O)c1cc2c(=O)n(C)c3ccccc3c2n1C,4.7,i,i,i,i,8.7,i
Cc1ccccc1CN1CCCCC(NC(=O)c2ccc(F)c(F)c2)C1=O (stereo unspecified),i,i,i,i,nt,nt,nt
O=C(Nc1ccc(Br)cc1)N1CCCCCC1,7.2,i,i,i,i,4.8,3.3
O=C(Nc1nnc(-c2ccccc2)s1)c1ccccc1F,5.5,i,11,i,i,7.7,5.2
Cc1ccc(-c2cc(C(=O)N3CCCC3)no2)cc1,4.9,i,i,i,i,8.6,i
COc1ccc(C)cc1NC(=O)CSc1nnc(-c2ccc(Br)cc2)o1,i,i,i,i,i,nt,nt
Cc1ccc(C(=O)N(C)[C@H]2C[C@H]3c4[nH]c5c(-c6cccc(C)c6)cccc5c4CCN3C[C@H]2[C@H](C)O)cc1,i,i,i,i,nt,nt,nt
CN(C)CCN(C(=O)c1ccc2c(c1)CCCC2)c1nc2cc3c(cc2s1)OCCO3,6.0,6.1,i,i,i,4.4,i
CCOC(=O)[C@]12CCCC=C1N(CCCOC)C(=O)[C@@H]2CC(=O)NCc1ccccc1,i,i,i,i,nt,nt,nt
CCC(=O)N/C(=N/c1nc(C)cc(C)n1)Nc1ccccc1,i,i,i,i,i,nt,nt
O=C(Cc1c[nH]c2ccccc12)Nc1ccc(Nc2cccnc2)c(Br)c1,i,i,i,i,nt,nt,nt
COc1ccc(C(=O)Nc2nnc(SCC(=O)NCc3ccco3)s2)c(OC)c1,5.0,i,i,i,i,5.5,i
SMILES,DAX1 inh-1,hcDAF12 agonist,hgDAF-12 ag,ssDAF-12 act,DAX1 inh-2,DAX1 inh confirm,SF1 AF2mut Luc
CCCCN(C)C(=O)c1oc(=O)c2ccccc2c1-c1ccc(C)cc1,i,i,i,i,nt,nt,nt
CCOC(=O)CSC1=C(C#N)C(c2ccc(Cl)cc2)CC(=O)N1 (stereo unspecified),i,i,i,i,i,nt,nt
CCc1ccc(C(=O)Nc2nc(C)cs2)s1,16,i,11,i,i,9.9,6.1
Cc1cc(C)cc(NC(=O)OC2CC3CC2[C@H]2CCCCN2[C@H]3C)c1 (stereo partly specified),i,i,i,i,nt,nt,nt
O=[N+]([O-])c1ccccc1S(=O)(=O)Nc1cccc(-c2ccc(N3CCCC3)nn2)c1,i,i,i,i,i,nt,nt
C/C(=N\NC(=O)c1ccccc1O)c1cccs1,5.4,i,i,i,i,5.9,i
Nc1[nH]c(C(=O)c2ccccc2)c(-c2ccccc2)c1C(=O)NCCc1c[nH]c2ccccc12,i,i,i,i,nt,nt,nt
COc1cc2ccccc2cc1C(=O)Nc1cccnc1,i,i,i,i,i,nt,nt
CC(C)c1ccc(C2c3[nH]c4ccccc4c3C[C@H]3C(=O)N(c4ccccc4C(=O)N4CCC[C@@H]4C(=O)O)C(=O)N23)cc1 (stereo partly specified),i,i,i,i,i,nt,nt
Cc1[nH]c2ccc(C(=O)NC3CCC(C)CC3)cc2c1C (stereo unspecified),5.4,i,12.6,i,i,6.8,3.3
CC(NC(=O)c1ccccc1NS(=O)(=O)c1ccc(CCC(=O)O)cc1)c1ccccc1 (stereo unspecified),i,i,i,i,i,nt,nt
CCc1nnn2c1Cn1c3ccccc3c(=O)n1[C@@H](C)C2,i,i,i,i,nt,nt,nt
CCc1ccc(NC(=S)N2CCCC2)cc1,5.3,6.0,12,i,i,8.6,3.9
CC(C)(C)NC(=O)C(c1ccc(-c2ccccc2)cc1)n1c(=O)c(-c2cc3ccccc3[nH]2)nc2ccccc21 (stereo unspecified),4.9,i,i,1.4,nt,4.4,4.6
Cc1ccc(NC(=O)c2cnccn2)nc1,4.6,i,i,i,i,5.0,3.3
C[C@H]1C2CC(OC(=O)Nc3cccc(Cl)c3)C(C2)[C@H]2CCCCN21 (stereo partly specified),i,i,i,i,nt,nt,nt
Cc1ccc(NC(=S)NNC(=O)Nc2ccccc2)cc1,5.7,i,12,1.4,i,5.6,i
CC(OC(=O)CC1CCCC1)C(=O)Nc1ccc(S(N)(=O)=O)cc1 (stereo unspecified),4.9,i,i,i,i,i,i
CC(=O)N1CCN(C(=O)c2cc3c(s2)CCCC3)CC1,4.6,i,i,i,i,i,i
O=C(Nc1ccc([N+](=O)[O-])cc1Cl)c1cccc([N+](=O)[O-])c1,i,i,i,i,i,nt,nt
CCCOc1ccccc1N1C(=O)CC(N(O)c2ccccc2)C1=O (stereo unspecified),i,i,i,i,i,nt,nt
O=S(=O)(c1ccc(F)cc1)N1CCC(c2nc3ccccc3o2)CC1,i,i,i,i,nt,nt,nt
COc1ccc(N)c2c1C(=O)c1ccccc1C2=O,i,i,i,i,i,nt,nt
O=C(Nc1nnc(-c2ccco2)s1)c1ccccc1,6.6,6.5,11,i,i,16,6.2
C=CC[C@]1(c2ccccc2)C(=O)N2C[C@H]3CON(C)[C@H]3C[C@H]2c2ccccc21,i,i,i,i,nt,nt,nt
COc1ccc(C(=O)Nc2nnc(SCC(=O)NC3CCCC3)s2)c(OC)c1,10,i,11,2.3,i,8.4,i
CS(=O)(=O)N1CCC(C(=O)Nc2ccc3c(c2)OCO3)CC1,i,i,i,i,i,nt,nt
